# Results as given in article PMC7862700, “An all-to-all approach to the identification of sequence-specific readers for epigenetic DNA modifications on cytosine”.
# What was measured:
# Assay in all cases: DAPPL (digital affinity profiling via proximity ligation, sequencing); 10 mM Tris-HCl pH 7.5, 50 mM NaCl, 1 mM DTT, 4% glycerol, room temperature, 30 min; GST-TFs on glutathione beads, 16-mer random dsDNA library, 0.1% formaldehyde crosslink after washing; high values mean tight binding
# FLI1 = target: T1, FLI1 (Homo sapiens, UniProt Q01543 1-452); settings: protein: recombinant; tags: N-terminal GST; dsDNA, one strand shown
# T1 sequence: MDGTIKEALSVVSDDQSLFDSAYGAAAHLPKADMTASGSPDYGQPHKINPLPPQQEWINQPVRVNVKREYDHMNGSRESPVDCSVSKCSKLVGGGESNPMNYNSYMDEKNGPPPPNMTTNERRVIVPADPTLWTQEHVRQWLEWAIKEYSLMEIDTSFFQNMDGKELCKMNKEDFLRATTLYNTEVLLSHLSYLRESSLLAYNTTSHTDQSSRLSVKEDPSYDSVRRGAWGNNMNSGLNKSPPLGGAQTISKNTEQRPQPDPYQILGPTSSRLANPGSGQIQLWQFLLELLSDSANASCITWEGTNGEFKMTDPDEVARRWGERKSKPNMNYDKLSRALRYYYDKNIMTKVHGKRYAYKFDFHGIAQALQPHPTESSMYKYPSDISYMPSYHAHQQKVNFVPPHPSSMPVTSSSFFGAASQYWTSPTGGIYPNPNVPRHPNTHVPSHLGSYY
# Procedure, shortened: (§1)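 Pools of DNA-barcoded human transcription factors, expressed in yeast as GST fusions on glutathione beads and combined with a tag-only sample, were incubated with 200 nmole of a 16-mer random double-stranded DNA library. Incubation took 30 min at room temperature in Tris/NaCl/DTT/glycerol buffer and was followed by washing, 0.1% formaldehyde crosslinking, proximity ligation (BsaI/T4 ligase, 1 h, 37 °C), PCR amplification and sequencing on an Illumina NextSeq500. Binding signal is the ratio of a hexamer's read frequency for a factor to its frequency for the tag-only sample.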
# ELK1 = target: T2, ELK1 (Homo sapiens, UniProt P19419 1-428); settings: protein: recombinant; tags: N-terminal GST; dsDNA, one strand shown
# T2 sequence: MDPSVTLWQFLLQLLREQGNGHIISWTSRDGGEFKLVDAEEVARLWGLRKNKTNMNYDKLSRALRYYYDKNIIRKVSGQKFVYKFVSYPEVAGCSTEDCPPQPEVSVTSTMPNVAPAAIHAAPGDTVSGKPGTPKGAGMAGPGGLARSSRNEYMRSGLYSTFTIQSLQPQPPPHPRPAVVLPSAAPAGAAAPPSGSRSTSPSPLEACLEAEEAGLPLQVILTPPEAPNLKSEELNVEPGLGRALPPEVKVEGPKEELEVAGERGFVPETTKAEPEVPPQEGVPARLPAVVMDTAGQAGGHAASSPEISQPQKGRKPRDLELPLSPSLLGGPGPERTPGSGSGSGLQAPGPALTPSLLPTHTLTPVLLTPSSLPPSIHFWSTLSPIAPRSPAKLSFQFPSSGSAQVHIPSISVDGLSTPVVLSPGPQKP
# Procedure, shortened: as §1
# GABPA = target: T3, GABPA (Homo sapiens, UniProt Q06546 1-454); settings: protein: recombinant; tags: N-terminal GST; dsDNA, one strand shown
# T3 sequence: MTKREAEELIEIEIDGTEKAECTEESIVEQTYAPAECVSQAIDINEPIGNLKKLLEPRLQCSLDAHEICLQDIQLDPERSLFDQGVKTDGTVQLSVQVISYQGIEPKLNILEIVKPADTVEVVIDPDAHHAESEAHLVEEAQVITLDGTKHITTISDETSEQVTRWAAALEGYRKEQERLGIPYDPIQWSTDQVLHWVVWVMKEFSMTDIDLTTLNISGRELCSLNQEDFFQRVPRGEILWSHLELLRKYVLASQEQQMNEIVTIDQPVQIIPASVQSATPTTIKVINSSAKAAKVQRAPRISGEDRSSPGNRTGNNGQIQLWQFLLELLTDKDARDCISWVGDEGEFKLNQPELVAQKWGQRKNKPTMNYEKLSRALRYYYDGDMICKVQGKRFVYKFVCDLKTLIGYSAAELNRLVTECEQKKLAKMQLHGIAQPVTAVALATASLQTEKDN
# Procedure, shortened: as §1
# ERG = target: T4, ERG (Homo sapiens, UniProt P11308 1-479); settings: protein: recombinant; tags: N-terminal GST; dsDNA, one strand shown
# T4 sequence: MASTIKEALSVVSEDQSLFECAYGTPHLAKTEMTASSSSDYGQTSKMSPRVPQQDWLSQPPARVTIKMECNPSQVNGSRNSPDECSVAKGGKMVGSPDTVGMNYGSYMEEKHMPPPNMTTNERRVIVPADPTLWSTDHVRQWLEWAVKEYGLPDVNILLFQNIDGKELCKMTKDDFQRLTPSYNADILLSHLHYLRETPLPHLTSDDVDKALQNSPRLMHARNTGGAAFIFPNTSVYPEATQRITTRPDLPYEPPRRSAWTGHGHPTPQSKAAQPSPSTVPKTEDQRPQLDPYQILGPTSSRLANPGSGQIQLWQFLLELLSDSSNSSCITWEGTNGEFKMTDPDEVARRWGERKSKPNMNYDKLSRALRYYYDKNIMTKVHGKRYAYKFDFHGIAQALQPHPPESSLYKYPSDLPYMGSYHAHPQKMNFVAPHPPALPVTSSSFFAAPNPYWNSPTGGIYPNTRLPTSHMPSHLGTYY
# Procedure, shortened: as §1
# ELF1 = ELF1 (Homo sapiens, UniProt P32519 1-619); settings: protein: recombinant; tags: N-terminal GST; dsDNA, one strand shown
# Procedure, shortened: as §1
# EHF = target: T5, EHF (Homo sapiens, UniProt Q9NZC4 1-300); settings: protein: recombinant; tags: N-terminal GST; dsDNA, one strand shown
# T5 sequence: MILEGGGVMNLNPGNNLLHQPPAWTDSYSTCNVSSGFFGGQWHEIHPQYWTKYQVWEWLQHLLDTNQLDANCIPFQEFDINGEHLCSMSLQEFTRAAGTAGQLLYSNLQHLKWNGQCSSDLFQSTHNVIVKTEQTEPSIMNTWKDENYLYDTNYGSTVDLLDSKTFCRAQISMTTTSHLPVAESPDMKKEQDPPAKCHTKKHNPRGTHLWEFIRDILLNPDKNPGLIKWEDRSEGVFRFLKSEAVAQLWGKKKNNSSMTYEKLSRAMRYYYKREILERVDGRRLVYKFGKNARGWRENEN
# Procedure, shortened: as §1
# SPI1 = SPI1 (Homo sapiens, UniProt P17947 1-270); settings: protein: recombinant; tags: N-terminal GST; dsDNA, one strand shown
# Procedure, shortened: as §1
# SPIB = SPIB (Homo sapiens, UniProt Q01892 1-262); settings: protein: recombinant; tags: N-terminal GST; dsDNA, one strand shown
# Procedure, shortened: as §1
# ELK3 = target: T6, ELK3 (Homo sapiens, UniProt P41970 1-407); settings: protein: recombinant; tags: N-terminal GST; dsDNA, one strand shown
# T6 sequence: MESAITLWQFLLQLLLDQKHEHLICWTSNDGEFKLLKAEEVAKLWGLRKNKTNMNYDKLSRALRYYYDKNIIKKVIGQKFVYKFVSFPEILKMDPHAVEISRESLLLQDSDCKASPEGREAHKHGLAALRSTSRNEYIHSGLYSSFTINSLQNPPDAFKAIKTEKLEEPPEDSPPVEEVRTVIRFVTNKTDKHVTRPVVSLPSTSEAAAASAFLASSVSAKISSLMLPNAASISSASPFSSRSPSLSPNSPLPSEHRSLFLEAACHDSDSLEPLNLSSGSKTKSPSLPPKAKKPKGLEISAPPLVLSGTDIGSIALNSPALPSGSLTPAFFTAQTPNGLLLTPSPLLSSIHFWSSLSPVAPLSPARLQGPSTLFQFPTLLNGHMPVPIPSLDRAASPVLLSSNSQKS
# Procedure, shortened: as §1
# FEV = target: T7, FEV (Homo sapiens, UniProt Q99581 1-238); settings: protein: recombinant; tags: N-terminal GST; dsDNA, one strand shown
# T7 sequence: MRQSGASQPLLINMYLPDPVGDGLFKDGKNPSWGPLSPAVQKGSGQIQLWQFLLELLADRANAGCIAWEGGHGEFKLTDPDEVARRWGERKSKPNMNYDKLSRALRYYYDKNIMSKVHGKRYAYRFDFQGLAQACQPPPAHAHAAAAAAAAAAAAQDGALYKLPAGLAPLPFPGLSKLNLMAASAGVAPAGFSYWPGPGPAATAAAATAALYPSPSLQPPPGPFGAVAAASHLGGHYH
# Procedure, shortened: as §1
# ETV5 = ETV5 (Homo sapiens, UniProt P41161 1-510); settings: protein: recombinant; tags: N-terminal GST; dsDNA, one strand shown
# Procedure, shortened: as §1
# HSF1 = HSF1 (Homo sapiens, UniProt Q00613 1-529); settings: protein: recombinant; tags: N-terminal GST; chain copies: 3; dsDNA, one strand shown
# Procedure, shortened: as §1
# SPIC = target: T8, SPIC (Homo sapiens, UniProt Q8N5J4 1-248); settings: protein: recombinant; tags: N-terminal GST; dsDNA, one strand shown
# T8 sequence: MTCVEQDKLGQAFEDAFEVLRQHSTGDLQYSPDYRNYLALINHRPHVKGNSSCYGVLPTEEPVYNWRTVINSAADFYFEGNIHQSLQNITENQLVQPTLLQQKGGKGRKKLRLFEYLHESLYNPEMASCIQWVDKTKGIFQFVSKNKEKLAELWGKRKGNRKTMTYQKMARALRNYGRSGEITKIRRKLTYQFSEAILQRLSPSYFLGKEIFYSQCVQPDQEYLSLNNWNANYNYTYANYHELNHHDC
# Procedure, shortened: as §1
# ELF4 = ELF4 (Homo sapiens, UniProt Q99607 1-663); settings: protein: recombinant; tags: N-terminal GST; dsDNA, one strand shown
# Procedure, shortened: as §1
# ELK4 = target: T9, ELK4 (Homo sapiens, UniProt P28324-2 1-405); settings: protein: recombinant; tags: N-terminal GST; dsDNA, one strand shown
# T9 sequence: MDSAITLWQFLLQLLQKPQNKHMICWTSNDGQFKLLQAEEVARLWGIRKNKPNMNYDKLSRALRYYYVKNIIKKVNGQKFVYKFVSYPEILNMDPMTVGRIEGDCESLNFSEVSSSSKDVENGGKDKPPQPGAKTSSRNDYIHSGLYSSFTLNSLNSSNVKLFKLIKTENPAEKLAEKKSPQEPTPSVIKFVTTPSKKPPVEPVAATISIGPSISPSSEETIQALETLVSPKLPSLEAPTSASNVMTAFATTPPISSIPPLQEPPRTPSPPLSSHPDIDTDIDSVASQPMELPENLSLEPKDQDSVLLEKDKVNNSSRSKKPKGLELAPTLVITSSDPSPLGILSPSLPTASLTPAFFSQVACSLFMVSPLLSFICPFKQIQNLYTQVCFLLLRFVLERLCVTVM
# Procedure, shortened: as §1
# ETV2 = target: T10, ETV2 (Homo sapiens, UniProt O00321 1-342); settings: protein: recombinant; tags: N-terminal GST; dsDNA, one strand shown
# T10 sequence: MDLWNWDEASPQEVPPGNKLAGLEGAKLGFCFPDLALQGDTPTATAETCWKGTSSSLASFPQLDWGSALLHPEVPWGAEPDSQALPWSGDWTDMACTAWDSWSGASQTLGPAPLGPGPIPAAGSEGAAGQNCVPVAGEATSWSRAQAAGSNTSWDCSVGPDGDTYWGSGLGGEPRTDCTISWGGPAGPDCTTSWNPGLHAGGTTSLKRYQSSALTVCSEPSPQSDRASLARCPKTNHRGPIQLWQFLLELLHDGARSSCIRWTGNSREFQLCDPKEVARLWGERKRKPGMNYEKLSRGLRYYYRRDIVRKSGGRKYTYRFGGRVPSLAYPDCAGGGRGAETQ
# Procedure, shortened: as §1
# ELF3 = target: T11, ELF3 (Homo sapiens, UniProt P78545 1-371); settings: protein: recombinant; tags: N-terminal GST; dsDNA, one strand shown
# T11 sequence: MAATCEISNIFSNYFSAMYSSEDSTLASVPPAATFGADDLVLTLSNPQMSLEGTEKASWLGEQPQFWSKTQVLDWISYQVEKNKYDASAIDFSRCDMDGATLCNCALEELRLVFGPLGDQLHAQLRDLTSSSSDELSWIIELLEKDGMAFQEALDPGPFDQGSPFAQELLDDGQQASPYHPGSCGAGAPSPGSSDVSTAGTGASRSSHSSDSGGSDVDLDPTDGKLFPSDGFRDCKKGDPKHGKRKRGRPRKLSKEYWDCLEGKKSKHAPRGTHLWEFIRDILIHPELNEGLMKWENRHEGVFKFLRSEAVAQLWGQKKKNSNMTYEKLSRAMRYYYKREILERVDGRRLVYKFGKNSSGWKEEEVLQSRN
# Procedure, shortened: as §1
# CRX = CRX (Homo sapiens, UniProt O43186 1-299); settings: protein: recombinant; tags: N-terminal GST; dsDNA, one strand shown
# Procedure, shortened: as §1
# ETV1 = ETV1 (Homo sapiens, UniProt P50549 1-477); settings: protein: recombinant; tags: N-terminal GST; dsDNA, one strand shown
# Procedure, shortened: as §1
# ELF1, sequence (P32519 whole entry): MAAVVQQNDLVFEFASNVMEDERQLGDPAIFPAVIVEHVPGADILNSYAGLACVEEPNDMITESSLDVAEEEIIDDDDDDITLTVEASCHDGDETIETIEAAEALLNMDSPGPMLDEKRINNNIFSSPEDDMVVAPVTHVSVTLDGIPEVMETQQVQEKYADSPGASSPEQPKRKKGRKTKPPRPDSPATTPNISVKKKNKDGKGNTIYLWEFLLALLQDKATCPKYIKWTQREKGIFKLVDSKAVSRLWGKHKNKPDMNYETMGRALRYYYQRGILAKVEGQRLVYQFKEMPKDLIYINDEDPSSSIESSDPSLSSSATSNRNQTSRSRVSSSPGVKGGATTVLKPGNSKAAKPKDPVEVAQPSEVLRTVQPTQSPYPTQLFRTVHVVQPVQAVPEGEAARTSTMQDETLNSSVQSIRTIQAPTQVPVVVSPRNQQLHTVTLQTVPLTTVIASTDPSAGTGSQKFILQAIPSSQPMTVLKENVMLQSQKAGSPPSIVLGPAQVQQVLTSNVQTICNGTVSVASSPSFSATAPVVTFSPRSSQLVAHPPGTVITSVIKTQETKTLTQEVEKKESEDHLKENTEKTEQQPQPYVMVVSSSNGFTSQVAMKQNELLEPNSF
# ETV5, sequence (P41161 whole entry): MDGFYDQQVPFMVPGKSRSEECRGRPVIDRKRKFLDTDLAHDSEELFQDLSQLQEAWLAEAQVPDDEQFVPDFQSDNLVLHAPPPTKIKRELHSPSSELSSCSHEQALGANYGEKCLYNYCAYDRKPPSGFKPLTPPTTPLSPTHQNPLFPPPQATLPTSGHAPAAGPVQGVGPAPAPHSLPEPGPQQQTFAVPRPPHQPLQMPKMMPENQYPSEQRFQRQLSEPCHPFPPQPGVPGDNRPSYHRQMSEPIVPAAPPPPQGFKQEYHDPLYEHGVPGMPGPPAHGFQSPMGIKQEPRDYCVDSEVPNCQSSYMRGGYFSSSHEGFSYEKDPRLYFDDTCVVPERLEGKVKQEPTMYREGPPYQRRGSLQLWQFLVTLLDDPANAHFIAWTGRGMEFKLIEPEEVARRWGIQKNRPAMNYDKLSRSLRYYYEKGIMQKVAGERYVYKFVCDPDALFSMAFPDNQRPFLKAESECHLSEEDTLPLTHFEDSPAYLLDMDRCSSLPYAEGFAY
# HSF1, sequence (Q00613 whole entry): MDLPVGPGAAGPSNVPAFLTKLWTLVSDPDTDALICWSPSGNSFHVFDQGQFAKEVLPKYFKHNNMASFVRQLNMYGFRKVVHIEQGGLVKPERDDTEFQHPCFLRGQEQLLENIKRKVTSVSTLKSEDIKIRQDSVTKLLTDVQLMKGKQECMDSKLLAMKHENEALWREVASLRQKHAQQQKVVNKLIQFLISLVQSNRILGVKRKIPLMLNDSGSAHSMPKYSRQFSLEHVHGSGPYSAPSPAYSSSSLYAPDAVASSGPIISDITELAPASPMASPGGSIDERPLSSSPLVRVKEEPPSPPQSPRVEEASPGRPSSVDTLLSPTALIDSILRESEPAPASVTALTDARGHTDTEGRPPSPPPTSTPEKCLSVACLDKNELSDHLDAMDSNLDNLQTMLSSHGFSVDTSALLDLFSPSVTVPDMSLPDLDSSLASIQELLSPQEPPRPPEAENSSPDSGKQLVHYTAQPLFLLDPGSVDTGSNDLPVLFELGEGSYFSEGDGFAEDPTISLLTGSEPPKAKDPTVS
# SPIB, sequence (Q01892 whole entry): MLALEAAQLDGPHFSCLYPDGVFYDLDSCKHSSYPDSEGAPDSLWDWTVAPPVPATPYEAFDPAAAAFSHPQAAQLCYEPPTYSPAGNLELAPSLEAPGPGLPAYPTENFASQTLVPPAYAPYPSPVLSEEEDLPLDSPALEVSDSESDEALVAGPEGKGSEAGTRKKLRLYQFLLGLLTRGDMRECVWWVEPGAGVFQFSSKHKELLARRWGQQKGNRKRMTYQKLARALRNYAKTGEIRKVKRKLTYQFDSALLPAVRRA
# ETV1, sequence (P50549 whole entry): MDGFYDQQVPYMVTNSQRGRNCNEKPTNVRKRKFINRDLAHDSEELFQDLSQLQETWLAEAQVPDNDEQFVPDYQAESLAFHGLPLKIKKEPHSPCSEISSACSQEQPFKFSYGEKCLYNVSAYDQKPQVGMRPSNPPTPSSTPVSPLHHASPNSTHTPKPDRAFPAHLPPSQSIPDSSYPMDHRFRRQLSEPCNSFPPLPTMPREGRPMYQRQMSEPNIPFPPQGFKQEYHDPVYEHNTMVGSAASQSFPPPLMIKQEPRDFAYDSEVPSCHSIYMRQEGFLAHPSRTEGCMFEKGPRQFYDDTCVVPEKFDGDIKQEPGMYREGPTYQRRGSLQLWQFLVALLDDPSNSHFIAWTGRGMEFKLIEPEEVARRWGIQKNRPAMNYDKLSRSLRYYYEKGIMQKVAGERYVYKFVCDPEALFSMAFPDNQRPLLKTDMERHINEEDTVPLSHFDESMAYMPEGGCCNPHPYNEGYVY
# ELF4, sequence (Q99607 whole entry): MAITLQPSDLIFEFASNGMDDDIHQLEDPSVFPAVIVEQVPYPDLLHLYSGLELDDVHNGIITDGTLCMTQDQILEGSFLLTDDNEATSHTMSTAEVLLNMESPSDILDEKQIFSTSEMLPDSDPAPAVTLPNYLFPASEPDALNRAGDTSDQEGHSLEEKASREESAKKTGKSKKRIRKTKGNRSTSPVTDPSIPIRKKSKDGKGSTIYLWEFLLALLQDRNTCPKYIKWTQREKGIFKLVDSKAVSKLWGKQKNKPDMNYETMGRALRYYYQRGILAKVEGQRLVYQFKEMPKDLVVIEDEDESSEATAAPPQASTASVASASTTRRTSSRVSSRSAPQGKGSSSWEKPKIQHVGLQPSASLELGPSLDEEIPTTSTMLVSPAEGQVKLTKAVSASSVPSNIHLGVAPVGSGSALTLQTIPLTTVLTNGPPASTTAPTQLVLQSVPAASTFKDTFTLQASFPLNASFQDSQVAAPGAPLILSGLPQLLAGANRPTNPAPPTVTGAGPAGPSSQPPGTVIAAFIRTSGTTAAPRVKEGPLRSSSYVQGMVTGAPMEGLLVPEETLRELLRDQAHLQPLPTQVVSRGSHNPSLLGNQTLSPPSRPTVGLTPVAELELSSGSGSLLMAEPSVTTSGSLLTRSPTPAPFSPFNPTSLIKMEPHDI
# CRX, sequence (O43186 whole entry): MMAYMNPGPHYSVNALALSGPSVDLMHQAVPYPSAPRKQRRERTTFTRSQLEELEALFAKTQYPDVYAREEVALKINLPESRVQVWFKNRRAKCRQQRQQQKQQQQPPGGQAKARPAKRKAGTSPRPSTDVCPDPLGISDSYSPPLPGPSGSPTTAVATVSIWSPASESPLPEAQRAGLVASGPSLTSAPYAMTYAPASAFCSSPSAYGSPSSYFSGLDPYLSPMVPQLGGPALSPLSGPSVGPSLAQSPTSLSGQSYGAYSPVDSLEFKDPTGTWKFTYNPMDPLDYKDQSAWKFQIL
sequence,measurement,setting,value
ACTCCC,binding signal,FLI1,"1.52 fold enrichment (6-mer frequency, TF over GST control)"
same,binding signal,ELK1,"1.2 fold enrichment (6-mer frequency, TF over GST control)"
same,binding signal,GABPA,"1.42 fold enrichment (6-mer frequency, TF over GST control)"
same,binding signal,ERG,"1.45 fold enrichment (6-mer frequency, TF over GST control)"
same,binding signal,ELF1,"1.46 fold enrichment (6-mer frequency, TF over GST control)"
same,binding signal,EHF,"1.38 fold enrichment (6-mer frequency, TF over GST control)"
same,binding signal,SPI1,"1.38 fold enrichment (6-mer frequency, TF over GST control)"
same,binding signal,SPIB,"1.42 fold enrichment (6-mer frequency, TF over GST control)"
same,binding signal,ELK3,"1.43 fold enrichment (6-mer frequency, TF over GST control)"
same,binding signal,FEV,"1.32 fold enrichment (6-mer frequency, TF over GST control)"
same,binding signal,ETV5,"1.42 fold enrichment (6-mer frequency, TF over GST control)"
same,binding signal,HSF1,"1.15 fold enrichment (6-mer frequency, TF over GST control)"
same,binding signal,SPIC,"1.46 fold enrichment (6-mer frequency, TF over GST control)"
same,binding signal,ELF4,"1.31 fold enrichment (6-mer frequency, TF over GST control)"
same,binding signal,ELK4,"1.32 fold enrichment (6-mer frequency, TF over GST control)"
same,binding signal,ETV2,"1.11 fold enrichment (6-mer frequency, TF over GST control)"
same,binding signal,ELF3,"1.25 fold enrichment (6-mer frequency, TF over GST control)"
same,binding signal,CRX,"1.13 fold enrichment (6-mer frequency, TF over GST control)"
same,binding signal,ETV1,"1.25 fold enrichment (6-mer frequency, TF over GST control)"
